Screening data deposited in PubChem BioAssay by Sanford-Burnham Center for Chemical Genomics.
Rows were chosen to be rich in hits. Some 2.6% of all compounds tested hit in one or more screens of this group.
eIF4H inh: inhibitors of RNA binding by human eIF4H; inhibition, % at 35 µM; 0.94% of 290,000 active; eIF4H fluorescence polarization binding assay;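 further: calls also rest on retests at 20 µM and on dose response follow-up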
CRFBP-R2 block: CRF-BP/CRF-R2 complex antagonism | HEK293 CRF-R2/CRF-BP, CRF-induced calcium fluorescence | inhibition, % at 11.8 µM | 0.59% of 350,000 active | AID 588475;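 active means inhibition of the ligand-induced calcium signal above about 50% at the single tested concentration, limit read from the data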
PABP FP inh: PABP-poly(A) binding inhibition | 1% of 290,000 active | PABP-poly(A) RNA binding, fluorescence polarization | P11940 | inhibition, % at 35 µM;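 further: calls also rest on retests at 20 µM and on dose response follow-up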
PABP1 MLLE inh: blocks PAM2 peptide binding to the PABP1 MLLE domain; AID 588489; 0.36% of 360,000 active; GST-MLLE / FITC-PAM2 fluorescence polarization; inhibition, % at 20 µM; in the data active means inhibition above about 35%, passing the limit was not always enough;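 further: plate controls were DMSO wells with GST-MLLE for no effect and wells lacking GST-MLLE protein for full effect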
PHOSPHO1 block: PHOSPHO1 (human) inhibition; Q8TCT1; recombinant PHOSPHO1, absorbance phosphatase assay; inhibition, % at 13.3 µM; 1.1% of 290,000 active; AID 1565; in the data active means inhibition above about 60%
Target sequence (Q8TCT1 whole entry, looked up): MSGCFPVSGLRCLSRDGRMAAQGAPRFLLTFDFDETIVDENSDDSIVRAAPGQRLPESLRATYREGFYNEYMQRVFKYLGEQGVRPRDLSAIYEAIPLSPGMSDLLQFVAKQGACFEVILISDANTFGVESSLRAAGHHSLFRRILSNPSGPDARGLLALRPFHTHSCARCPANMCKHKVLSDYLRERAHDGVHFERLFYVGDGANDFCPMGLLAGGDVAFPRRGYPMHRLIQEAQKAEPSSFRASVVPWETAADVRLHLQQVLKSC
Starred values were filed as active, the others as inactive; ? = inconclusive; / = no result shown; + = active, no number; ! = not active in a repeat. Unless noted, how the calls were made is not given here.

SMILES	eIF4H inh	CRFBP-R2 block	PABP FP inh	PABP1 MLLE inh	PHOSPHO1 block
Cc1cc(C(=O)CSc2nnc(-c3cccs3)n2Cc2ccccc2)c(C)n1C	-3.0	0.3	-2.1	-115.4	89.7*
CCOc1ccc(-c2nc(N)ncc2Oc2cccc(OC)c2)c(O)c1	-2.0	53.7*	-5.0	-0.8	-4.9
COc1ccc(NC(=S)NC(NC(=O)c2cccc(Cl)c2)C(Cl)(Cl)Cl)c([N+](=O)[O-])c1 (centres undefined)	11.4	-43.4	4.6	37.6*	5.7
CC(C)Oc1ccc(N2CC(C(=O)NC3=NCCS3)CC2=O)cc1 (centres undefined)	3.2	-36.1	-2.6	9.5	64.2*
FC(F)(F)Oc1ccccc1C(c1nnnn1C1CCCC1)N1CCN(C/C=C/c2ccccc2)CC1 (centres undefined)	/	/	/	6.4	/
Cc1ccc(NC(=O)CSc2nnc(-c3ccco3)c(-c3ccco3)n2)cc1	100.1*	-4.3	88.9*	21.3	60.2*
Nc1c(C(=O)Nc2ccccc2)sc2nc3c(c(-c4ccco4)c12)CCCC3	19.8	-5.2	15.3	-12.2	-60.3
Cc1c(C(=O)O)cccc1-c1ccc(/C=C2\SC(=O)NC2=O)o1	54.5*	-2.1	34.3*	-6.0	39.0
CN(CC(=O)Nc1ccc(Cl)c(C(F)(F)F)c1)C(=O)c1ccc2c(c1)NC(=O)CS2	/	7.1	/	-11.7	/
CSCCNC(=O)C1(C)CCN1C(=O)c1ccc(C(C)(C)C)cc1 (centres undefined)	/	/	/	4.5	/
COCCN(Cc1ccc(C)cc1)C(=O)[C@H]1O[C@@H](n2ccc(=O)[nH]c2=O)[C@H](O)[C@@H]1O	/	/	/	2.2	/
OC(CSc1ccc(F)cc1)CN1CCN(c2ccccc2)CC1 (centres undefined)	-1.3	8.5	7.1	11.8	44.8
CN(C)c1ncnc2c1ncn2[C@H]1CN(C2CCCC2)C[C@@H](CO)O1	/	/	/	16.3	/
C=CCOC(=O)C1=C(C)NC(SCC(=O)NC(=O)OCC)=C(C#N)C1c1cccnc1 (centres undefined)	7.4	1.6	1.7	-87.5	77.5*
Cc1ccc(NC(=O)COC(=O)CSC(=S)N2CCOCC2)cc1	+	-2.0	54.9*	6.2	28.3
CCn1c(NC(C)=O)c(-c2ccccc2Cl)c(=O)c2ccccc21	-9.7	-5.2	-4.0	-10.2	25.7
CC(=O)Nc1ccc(NC(=O)C(C)n2nc([N+](=O)[O-])c(Br)c2C)cc1 (centres undefined)	-2.3	10.6	-0.9	-0.6	63.3*
C=CCn1c(Cc2nc3ccccc3[nH]2)n[nH]c1=S	-2.4	-2.1	0.4	-31.7	89.9*
CCCCC(=O)N(C)c1c(C)nc2ccc(C(=O)N3CCN(C(=O)c4ccco4)CC3)cn12	/	/	/	2.4	/
COc1ccc(OC)c(C2CC(=O)N3CN(c4cccc(Cl)c4C)CSC3=C2C#N)c1 (centres undefined)	10.9	-2.7	68.3	-27.4	92.8*
CC(C)C(=O)N(c1ccc2oc(=O)sc2c1)S(=O)(=O)c1cccs1	-1.1	-5.2	6.1	44.5*	87.0*
Cc1ccnc(NC(=O)CSc2cc(=O)n(C)c3ccccc23)c1	0.3	-17.3	6.1	1.2	63.2*
CSc1nc(C=Nc2ccccc2Cl)c(O)n1Cc1cccc(Cl)c1	0.7	-12.3	3.8	17.5	88.2*
Cc1ccc(NCc2nnc(SCC(=O)Nc3ncc(C)s3)n2Cc2ccco2)c(C)c1	-1.2	-11.3	-10.9	-106.0	73.2*
c1ccc(-c2nnc(CSc3nnc(-c4ccncc4)n3Cc3ccco3)o2)cc1	-4.1	4.5	7.2	9.4	41.2
SMILES	eIF4H inh	CRFBP-R2 block	PABP FP inh	PABP1 MLLE inh	PHOSPHO1 block
CCOc1c(Br)cc(C(=O)Nc2cccc(S(=O)(=O)N3CCOCC3)c2)cc1OC	/	-5.2	/	-5.5	/
CC(C)(C)c1ccc(C(=O)N2CCOC23CCCCC3)cc1	/	/	/	3.2	/
OC(Cc1ccccc1)c1ncc(-c2ccc3ccccc3c2)[nH]1 (centres undefined)	/	/	/	10.8	/
O=C(CC1C[C@H](C(=O)N2CCOCC2)[C@@]2(CCC3CCCC3)c3[nH]c4ccccc4c3CCN2C1=O)NCC12CC3CC(CC(C3)C1)C2 (some centres undefined)	/	-5.2	/	2.8	/
COc1ccccc1N1CCN(C(=O)c2ccc3c(=O)n(Cc4ccco4)c(=S)[nH]c3c2)CC1	0.4	-29.1	-4.0	-42.1	82.0*
CCCCOc1ccc(-c2nc(=S)[nH][nH]2)cc1	2.6	2.7	-5.3	17.1	80.2*
COc1ccc(NC(=O)c2cccnc2)c([N+](=O)[O-])c1	-1.6	4.9	-1.0	-0.6	16.5
COc1ccc(NC(=S)NNC(=O)C(C)n2nc(C)c([N+](=O)[O-])c2C)cc1 (centres undefined)	-4.2	14.2	-16.4	-11.6	68.4*
COc1ccc(CCNC(=O)c2ccc3nc(-c4ccco4)c(-c4ccco4)nc3c2)cc1OC	106.0*	-3.1	67.1*	38.1*	69.5*
N#C/C(=C/c1ccc(N2CCCCC2)o1)C(=O)Nc1ccc(Cl)cc1	126.6*	-117.3	118.4	-111.9	28.1
O=C(N/N=C/c1ccccc1O)C1(O)c2ccccc2-c2ccccc21	+	22.3	118.6*	3.0	4.1
Nn1c(-c2ccco2)n[nH]c1=S	3.0	-19.6	-0.9	-0.9	85.5*
CC1C/C(=N\NC(=S)NCc2ccccc2)CC(C)(C)C1 (centres undefined)	-3.2	6.5	8.4	24.0	75.5*
Cc1cccc(C)c1OCc1n[nH]c(=S)o1	-4.9	6.9	-5.5	-96.3	-6.8
Cc1nc(Oc2ccccc2)c2ccsc2n1	74.7*	9.4	+	7.2	5.4
S=C(NC1CCCCC1)N1CCn2cccc2C1c1ccncc1 (centres undefined)	70.5*	-15.0	+	-87.8	-2.0
O=C(O)c1ccccc1N/N=C/c1c(Sc2nnnn2-c2ccccc2)nc2ccccn2c1=O	49.0	-45.1	24.4	-156.2	15.9
O=[N+]([O-])c1ccc(-c2csc3[n+]2CCS3)cc1	-8.9	13.4	-1.3	37.2	80.2*
Cc1nc(SCCOc2ccccc2F)[nH]c(=O)c1Cc1ccccc1	2.8	-4.1	45.6	3.5	-25.8
CCCCCCC(=O)Nc1nc(C)c(-c2csc(Nc3ccc(Cl)cc3)n2)s1	-7.5	-56.0	1.1	-25.8	71.9*
CN(Cc1ccc([N+](=O)[O-])cc1)c1ccccc1	/	55.2*	/	-1.6	/
O=C(O)CCn1c(CO)nc2ccccc21	-0.5	-75.2	-5.2	-2.6	32.3
CN(C(=O)COC(=O)c1ccc(Cl)c(S(=O)(=O)NCc2ccccc2)c1)C1CCS(=O)(=O)C1 (centres undefined)	/	6.7	/	-2.5	/
Cc1nc2ccc(NC(=O)c3ccccc3)cc2s1	13.4	-3.1	14.0	-0.1	34.9
O=c1cc(-c2ccccc2)ss1	/	90.2*	/	23.5	/
SMILES	eIF4H inh	CRFBP-R2 block	PABP FP inh	PABP1 MLLE inh	PHOSPHO1 block
Cc1ccc(N=c2ssnc2Cl)cc1	0.5	-7.7	3.6	22.5	101.3*
O=C(N/N=C/c1ccc([N+](=O)[O-])o1)c1ccccc1NS(=O)(=O)c1cccs1	76.2	-5.3	46.6*	-2.1	17.5
C=CCOC(=O)C(C#N)c1nc2ccccc2nc1N1CCN(Cc2ccc3c(c2)OCO3)CC1 (centres undefined)	69.4*	-23.8	99.8*	-9.9	-11.8
O=C1CCCC2=C1C(c1ccc(O)c(O)c1)Nc1ccc3ccccc3c12 (centres undefined)	/	2.5	/	-13.9	/
CCCC(=O)Nc1sc2c(c1C#N)CCCC2	3.8	-4.4	3.4	-0.7	0.2
O=C(N/N=C/c1ccc(O)c(O)c1O)/C(=C/c1ccc([N+](=O)[O-])cc1)NC(=O)c1ccccc1	104.9*	16.8	58.6*	37.0	11.8
